# Whole data set: some 33,000 sequences, median “E-score (dimensionless, -0.5 to 0.5)” near -0.058, cut for the highest 2% near 0.35. The sample as a whole holds a higher share of the highest values than the screen did.
# Tested on: MvaT
# Experiment: PBM 8-mer E-score (mean of HK and ME arrays) (E-score (dimensionless, -0.5 to 0.5)); higher = stronger relative binding preference
# Procedure: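 Protein binding microarray: GST-tagged full-length MvaT (P. aeruginosa PAO1) bound to two universal double-stranded 60-mer arrays (ME and HK), each with a constant 25-mer primer and a variable 35-mer region covering all 8-mers. The 8-mer E-score (rank-based, range -0.5 to 0.5, >0.45 = specific binding) is the mean of the two arrays.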
row,Sequence,PBM 8-mer E-score
1,CAATTAAG,0.24
2,AAAGTATG,0.216
3,AGAAATAC,0.157
4,AGATAAAA,0.178
5,CATATAGC,0.0736
6,AATTCTGA,0.0908
7,CGATTTAA,0.238
8,CATAAATA,0.358
9,ATGATATC,0.131
10,TGTCCCAA,0.187
11,TAATATAA,0.463
12,AAAATTTG,0.221
13,AAAACAAC,0.282
14,TAATAATA,0.477
15,AGTATTAT,0.42
16,ATATAAAC,0.433
17,ACATCTTC,0.185
18,GCTATAGA,-0.132
19,CTATATGC,0.227
20,AGTATTAC,0.306
21,CATTATGA,0.214
22,TATCGAAA,0.144
23,ATTAACAA,0.381
24,ACTTTTTC,0.0911
25,CAAAGATC,-0.0152

row,Sequence,PBM 8-mer E-score
1,AGATTAAC,0.173
2,ATTTAAGG,0.101
3,GGTATATA,0.355
4,AAATCAGT,0.111
5,GCTGCCAA,-0.0483
6,GTCTAATA,0.269
7,AACTGACG,0.0522
8,ACATATAG,0.264
9,CGCTTTAA,0.0497
10,ATCGACAC,-0.0169
11,AAACTATC,0.301
12,ACTAAAAC,0.289
13,GAGCTGAC,-0.316
14,CCATATAA,0.343
15,CGTAGGTA,-0.029
16,TGTAATAA,0.399
17,AAATGTAG,0.0975
18,AAAGTTCA,0.322
19,CGCCCAAC,-0.0513
20,GCGAGCCA,-0.16
21,AGTTATTA,0.414
22,TCAATAAA,0.22
23,ATGTTATG,0.152
24,ACGCGGCG,-0.275
25,ATAAAGGA,0.0948

row,Sequence,PBM 8-mer E-score
1,AATAACCG,0.367
2,TAAATACA,0.35
3,CATATCTA,0.122
4,ATATAACA,0.423
5,ACATTGCC,0.0616
6,CTATATCA,0.16
7,GCATACCC,0.0205
8,CTATCCAG,-0.0225
9,AATAACAC,0.331
10,TCAAACGA,0.0344
11,AAATAATC,0.301
12,AAATACAA,0.33
13,GTATATTA,0.438
14,ATAACATG,0.235
15,ATCCAAAA,0.1
16,GAATTAAC,0.256
17,ATTATTAC,0.439
18,ATTATCAG,0.354
19,CTGTATTA,0.36
20,GACGTTGC,-0.0956
21,AACTTCAA,0.345
22,TTTAAAAA,0.363
23,TTGTTAAA,0.346
24,AATAACTA,0.348
25,TACGTTGA,0.0324

row,Sequence,PBM 8-mer E-score
1,AAGGGTAA,0.109
2,AGATAATA,0.366
3,CGGTTTCC,-0.194
4,CTAACTAA,0.286
5,AGTTCAGG,0.0672
6,ACATTACC,0.113
7,CCAATATA,0.367
8,AAAAAATT,0.153
9,AACAATAA,0.422
10,ATATTTTG,0.319
11,CTATTCTA,0.131
12,ACATAACT,0.268
13,CGTTGGCC,-0.25
14,AGGTCGTG,-0.0505
15,TTGATAAA,0.253
16,CACATAAG,0.122
17,CGATAGGA,-0.177
18,CCTCAAAC,-0.125
19,CAGCAAAC,0.014
20,ACAATTTG,0.187
21,ACGAGTAC,0.047
22,AAGTTAGT,0.322
23,CTTATCGC,0.049
24,GATATATA,0.469
25,AGCTGTCA,-0.156

row,Sequence,PBM 8-mer E-score
1,CGGAGCCA,-0.2
2,GGATTATA,0.32
3,AAAATAAT,0.422
4,AGTGTGAA,0.204
5,GATGTTAA,0.277
6,CGCAGTCC,-0.172
7,ATAAACTA,0.356
8,AAAAATTA,0.275
9,GCGTTATA,0.252
10,AGGATAAA,0.22
11,CAAAGGTA,-0.113
12,AAAATATG,0.251
13,ATAGTAAC,0.271
14,ATAATTAG,0.429
15,TTATACAA,0.359
16,CAAATTAA,0.286
17,CGCAAGAG,0.0446
18,TGTTACAA,0.257
19,AAATTAGA,0.191
20,ATATAAAT,0.45
21,AGATCGCG,-0.153
22,AAATTATT,0.401
23,AAAACGAC,0.0691
24,ACAAATAC,0.247
25,AATATGTC,0.233

row,Sequence,PBM 8-mer E-score
1,CGGAGTAC,-0.128
2,CAGGTGAG,-0.208
3,AAACAATC,0.06
4,CGTTCCAA,0.0493
5,ATAAATAT,0.44
6,AATGGTTC,-0.0396
7,AAGAATAC,0.118
8,GGATTTAA,0.283
9,CGAATAAG,0.122
10,ATATAGAA,0.366
11,CCGGCTAC,-0.217
12,ATTTTATA,0.366
13,GTCATAAC,0.0325
14,CTTTTACA,0.0261
15,AATTCTAC,0.188
16,CTTCATTA,0.338
17,GACTAATA,0.297
18,CGATAGCC,-0.14
19,ATTTAATA,0.411
20,AGGGATGC,-0.182
21,TAAGGGCA,0.0358
22,GCACTTCA,-0.102
23,TAATTTGA,0.201
24,ACCCTTTC,-0.289
25,AAAAAATA,0.331

row,Sequence,PBM 8-mer E-score
1,AAAAGTTA,0.371
2,AGTATAGG,0.0335
3,AGTATACT,0.422
4,ACAGTGCA,-0.0545
5,CCTATAAG,0.0158
6,AGTTAACT,0.377
7,AATTGAGC,0.0577
8,AAGAGAAT,0.126
9,ACTAGTAA,0.24
10,AGAAGTTA,0.279
11,AGCGCCTA,-0.16
12,ACAAAATA,0.39
13,CTTATAAG,0.394
14,TAATATGA,0.354
15,TACTTATA,0.389
16,AATATACG,0.331
17,GTTAATAA,0.377
18,AACTTTCT,0.22
19,AAACTAAA,0.357
20,CACAATAG,0.176
21,CCCTACAC,-0.212
22,ACTATACT,0.228
23,CATGATAC,0.111
24,CTGTTAAC,0.141
25,AGACTTGG,-0.179

row,Sequence,PBM 8-mer E-score
1,TCTAGGCA,-0.16
2,CCTATCTC,0.0122
3,CGCTGGAA,-0.092
4,AATTTAAG,0.271
5,CTATTAAG,0.17
6,CTTACGCA,-0.158
7,AAATTGCT,0.214
8,AAATAAAT,0.428
9,AACGGACA,-0.037
10,ACAATATA,0.425
11,CCGCACGG,-0.212
12,AAGTAATG,0.276
13,TGATAAAA,0.258
14,CACTGCTC,-0.18
15,CGTATATA,0.378
16,ATTATTCC,0.341
17,AGTTTTAG,0.162
18,AAATTTGT,0.264
19,GCCTCCCC,-0.263
20,CAATTTGG,0.0733
21,CCCTGTTA,-0.0586
22,GATTGTAA,0.109
23,AAAGCGTT,0.0685
24,ATGTAATA,0.317
25,GCAATACA,0.0621

row,Sequence,PBM 8-mer E-score
1,CAATTATG,0.329
2,CCTATTAC,0.151
3,ATAACTTC,0.351
4,CGGTGGCA,-0.169
5,CTACTATA,0.292
6,ATTATACA,0.388
7,ACTTGCAA,0.123
8,AGAGTTCG,0.00443
9,ATGTATAA,0.35
10,CAATATTA,0.373
11,CATATAGG,0.151
12,AAACTTTG,0.317
13,CCATATTC,0.161
14,CGTTATTA,0.364
15,ACAGGAAC,-0.0162
16,CGCGTGAG,-0.167
17,AAATCAGC,0.0494
18,ACTATAAG,0.273
19,AACCGTTG,-0.0901
20,GCCGATGA,-0.199
21,CGAAATAC,0.0434
22,AATTAACG,0.28
23,AGATTAAG,0.175
24,ATCATTAC,0.235
25,CTAAATAC,0.232

row,Sequence,PBM 8-mer E-score
1,CTAATTTC,0.0429
2,AACTTAAC,0.323
3,AGGTATGA,0.12
4,GCTGCCCA,-0.142
5,AATACATG,0.224
6,GACCTTGA,-0.138
7,ACTAACTA,0.381
8,AATGACCG,-0.00123
9,CTAAAAAA,0.0548
10,ATATTAAA,0.466
11,AACCCGTC,-0.0101
12,AAATTACA,0.274
13,GCAACGCA,-0.168
14,CCGAATAG,-0.0201
15,AAGAAACT,0.186
16,AAATAGTG,0.136
17,AGATTGAC,-0.15
18,AGTTTTAA,0.259
19,ATTAAAAG,0.393
20,TAATTAAA,0.447
21,AATAGACC,0.00124
22,CAATATAG,0.331
23,CAATATCA,0.304
24,AGCGCGCG,-0.184
25,GTCAATTA,0.164

row,Sequence,PBM 8-mer E-score
1,GTAATCTA,0.151
2,GGCGGTTA,-0.177
3,CGTTAATA,0.31
4,CTAAATAA,0.365
5,TGATTTAA,0.347
6,TACGATCA,0.0229
7,ATTAATCA,0.405
8,AATATCTC,0.253
9,AGCTCGAG,-0.0655
10,AGGGCATG,-0.207
11,ATGTTAAA,0.329
12,CGATACCC,-0.141
13,AATTAGGG,0.137
14,GAGCTGGC,-0.277
15,CATATACC,0.166
16,ATAATAAA,0.451
17,ATATCTAG,0.252
18,AGTATTTC,0.207
19,AGCTTCCA,-0.151
20,GAATGGGC,-0.16
21,GAAAGGGC,-0.199
22,GTTATATA,0.456
23,TGATACAA,0.145
24,CTTACTTC,0.208
25,ATAATGCG,0.271

row,Sequence,PBM 8-mer E-score
1,ACTTATTA,0.416
2,ATTAACAC,0.328
3,TACCATAA,0.271
4,AGAGCGCG,-0.146
5,ACTTTTAC,0.211
6,CCATCAAC,-0.145
7,ATGTAAAT,0.327
8,ACTGTGAC,0.0208
9,CACACCTA,0.0249
10,AAAGTAGG,0.0451
11,ACTGTAAC,0.246
12,AAATATTA,0.438
13,CAATTTAA,0.366
14,ATATATTC,0.454
15,CATTAAAG,0.272
16,CATTAACA,0.274
17,CCTGAATA,0.0626
18,TACACATA,0.242
19,AGTCCACT,-0.0256
20,CTTGAACA,-0.0207
21,CGTCCCCC,-0.209
22,ACTAATGA,0.138
23,GCGAATAC,0.0443
24,CTGTTTCA,-0.122
25,ACAAATTG,0.137

row,Sequence,PBM 8-mer E-score
1,AGGTCCTG,-0.144
2,CTGCATGC,-0.0882
3,TAAATAAA,0.421
4,ATTTAATC,0.346
5,ACATTTAG,0.177
6,AAGTTACG,0.231
7,ACGCGTCG,-0.0515
8,CCTGTCCG,-0.203
9,CACATTAA,0.305
10,GTAGTGTA,0.0767
11,CTCGCCTA,0.0159
12,GAAATGTA,0.259
13,CAATTACA,0.288
14,AGACTAAC,0.00982
15,CTGGAACA,0.00992
16,AAGTTTGA,0.289
17,GCATATAC,0.311
18,ACAGGAAA,0.0933
19,AGAATATA,0.378
20,AGACTTCC,-0.21
21,AATAACCC,0.226
22,GTAATAGA,0.164
23,GATTTAAA,0.395
24,ATAGTATA,0.38
25,ACGGAAGG,-0.218

row,Sequence,PBM 8-mer E-score
1,ACATTAAT,0.382
2,GAATGTAA,0.232
3,AAGTGACT,0.00519
4,CGATATTA,0.331
5,AGTTAAAG,0.209
6,AAGGACCA,-0.154
7,ATATTTTA,0.43
8,CAAGTATA,0.373
9,GAGCACGA,-0.273
10,ACCCTTCC,-0.184
11,CGTTTAAA,0.317
12,CAGGTGTC,-0.277
13,ATCCTGGA,0.0568
14,AACTAATT,0.401
15,CATTAATG,0.34
16,CACATATA,0.405
17,CACTATAG,0.196
18,GTCGAGAA,-0.0478
19,AATAAAAG,0.309

# Source: the supplement of paper PMC4466236
